From PubChem BioAssay
The source made the active and inactive calls.

What was measured:
[1] = tested on: Plasmodium falciparum Sir2 (PF13_0152, Sir2A); assay: pfSir2 binders on small-molecule microarrays, primary screen, biochemical, small-molecule microarray, 635 nm fluorescence (AID 1098); details: small-molecule microarray binding, fluorescence 635 nm; higher = more signal;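 note: score merges spot fluorescence intensity with its signal-to-noise ratio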
[2] = small-molecule microarray binders of probe aDKK1, primary screen, biochemical, biotinylated probe, 635/667 nm fluorescence (AID 1099); details: higher = more signal;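 note: score merges 667nm spot fluorescence with signal to noise across triplicate slides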
[3] = small-molecule microarray binders of probe aCHRDL2, primary screen, biochemical, biotinylated probe, 635/667 nm fluorescence (AID 1100); details: higher = more signal
[4] = splicing luciferase reporter signal modulators, primary screen, spliceosome inhibition project, cell-based, HEK293, splice +/- reporter (AID 1101); details: luminescence, 24 h, higher = more signal, called active from +8 up or from −8 down;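 note: HEK293 cells carrying a splicing-competent luciferase reporter gene; test concentration not given here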
[5] = biological target: Fibroblast growth factor 10 (Homo sapiens) (UniProt O15520); assay: FGF10 binders on small-molecule microarrays, primary screen, biochemical, small-molecule microarray, 635 nm fluorescence (AID 1102); details: FGF10 binding, fluorescence 635 nm, higher = more signal
[6] = tested on: glycogen synthase kinase-3 (GSK3A per assay name; protocol says GSK3B); assay: GSK3 binders on small-molecule microarrays, primary screen, biochemical, small-molecule microarray, 635 nm fluorescence, GSK3A (AID 1103); details: small-molecule microarray binding, fluorescence 635 nm; higher = more signal; note: the record names both GSK3A and GSK3B
[7] = biological target: Epidermal growth factor receptor (Homo sapiens) (UniProt P00533); assay: EGFR binders on small-molecule microarrays, primary screen, biochemical, small-molecule microarray, 635 nm fluorescence (AID 1104); details: EGFR binding, higher = more signal;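 note: score merges 667 nm emission intensity with spot signal to noise over triplicate slides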
[8] = biological target: Follistatin-related protein 3 (Homo sapiens) (UniProt O95633); assay: FSTL3 binders on small-molecule microarrays, primary screen, biochemical, small-molecule microarray, 635 nm fluorescence (AID 1105); details: FSTL3 binding, higher = more signal;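 note: score merges emission near 667 nm and signal to noise per printed spot across three slides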
[9] = biological target: Dickkopf-related protein 1 (Homo sapiens) (UniProt O94907); assay: DKK1 binders on small-molecule microarrays, primary screen, biochemical, small-molecule microarray, 635 nm fluorescence scan (AID 1106); details: DKK1 binding, higher = more signal;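 note: score merges emission near 667 nm with signal to noise over three replicate slides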
[10] = tested on: Inhibin beta A chain (activin A); assay: INHBA (activin A) binders on microarrays, primary screen, biochemical, small-molecule microarray, 635 nm fluorescence scan (AID 1107); details: small-molecule microarray binding, higher = more signal;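 note: mouse activin A protein probed at 4.33 µg/mL on printed slides; score merges bound-protein fluorescence near 667 nm with spot signal-to-noise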
[11] = tested on: Human papillomavirus type 1a protein E7 (residues 44-93); assay: HPV1a E7 fragment binders on microarrays, primary screen, biochemical, small-molecule microarray, residues 44-93, 635 nm fluorescence (AID 1108); details: small-molecule microarray binding, fluorescence 635 nm; higher = more signal;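 note: E7 fragment applied at 1 µg/mL in TBST for 1 h at 4 C; score combines spot fluorescence with its signal to noise ratio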
[12] = modulators of HCV replicon luciferase signal, primary screen, HCV replication inhibitor project, Huh7 cells, luciferase reporter (AID 1109); details: 48 h, higher = more signal;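 note: huh7 hepatoma cells harbouring a luciferase neomycin HCV replicon reporter; luciferase luminescence as measure of HCV replicon replication; test concentration not given here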
[13] = biological target: Left-right determination factor 2 (Homo sapiens) (UniProt O00292); assay: LEFTY2 binders on small-molecule microarrays, primary screen, biochemical, small-molecule microarray, 635 nm fluorescence scan (AID 1110); details: LEFTY2 binding, higher = more signal
[14] = biological target: Calmodulin-1 (Homo sapiens) (UniProt P0DP23); assay: CALM1 binders on microarrays, EGTA buffer, profiling panel, biochemical, small-molecule microarray, Cy5-labelled CALM1 (AID 1111); details: Cy5-CALM1 binding fluorescence, higher = more signal;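 note: labelled calmodulin applied in Tris saline Tween buffer holding calcium plus EGTA and DTT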
[15] = biological target: Calmodulin-1 (Homo sapiens) (UniProt P0DP23); assay: calcium-bound CALM1 binders on microarrays, profiling panel, artefact control for SMM control-protein annotation, biochemical, small-molecule microarray, Cy5-labelled CALM1, plus calcium (AID 1112); details: Cy5-CALM1 binding fluorescence, higher = more signal;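 note: score merges spot fluorescence with signal to noise from triplicate slides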
[16] = small-molecule microarray binders of probe aWnt5a, primary screen, biochemical, biotinylated probe, 635/667 nm fluorescence (AID 1113); details: higher = more signal;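 note: score merges 667 nm fluorescence intensity with signal-to-noise per printed feature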
[17] = small-molecule microarray binders of probe aShh, primary screen, biochemical, biotinylated probe, 635/667 nm fluorescence (AID 1114); details: higher = more signal;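 note: probe is biotin-labelled aShh protein from a stem cell growth factor screen; measures binding of labelled protein to compounds printed on the slide; score merges feature fluorescence at 667 nm with signal-to-noise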
[18] = small-molecule microarray binders of probe aNog, primary screen, biochemical, biotinylated probe, 635/667 nm fluorescence (AID 1115); details: higher = more signal;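 note: probe is biotinylated aNog protein used at 0.15 µg/mL for 1 h at 4 C; z-score combines 667 nm fluorescence of each spot with its signal to noise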
[19] = biological target: Torsin-1A-interacting protein 1 (Homo sapiens) (UniProt Q5JTV8); assay: LAP1 binders from COS7 cell lysate, primary screen, small-molecule microarray, 635/667 nm fluorescence (AID 1116); details: COS7-hLAP1 lysate binding, 635 nm fluorescence, higher = more signal
[20] = biological target: Alpha-bungarotoxin (Bungarus multicinctus) (UniProt P60615); assay: alpha-bungarotoxin binders on microarray, profiling panel, artefact control for SMM control protein annotation, biochemical, small-molecule microarray, Alexa647 label, 635/667 nm fluorescence (AID 1117); details: alpha-BTX-A647 binding fluorescence, higher = more signal
Chain of Alpha-bungarotoxin (Bungarus multicinctus) (P60615 whole entry, looked up): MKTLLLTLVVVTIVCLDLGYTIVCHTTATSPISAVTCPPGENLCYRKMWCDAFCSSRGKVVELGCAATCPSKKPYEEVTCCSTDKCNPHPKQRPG

Chain of Left-right determination factor 2 (Homo sapiens) (O00292 whole entry, looked up): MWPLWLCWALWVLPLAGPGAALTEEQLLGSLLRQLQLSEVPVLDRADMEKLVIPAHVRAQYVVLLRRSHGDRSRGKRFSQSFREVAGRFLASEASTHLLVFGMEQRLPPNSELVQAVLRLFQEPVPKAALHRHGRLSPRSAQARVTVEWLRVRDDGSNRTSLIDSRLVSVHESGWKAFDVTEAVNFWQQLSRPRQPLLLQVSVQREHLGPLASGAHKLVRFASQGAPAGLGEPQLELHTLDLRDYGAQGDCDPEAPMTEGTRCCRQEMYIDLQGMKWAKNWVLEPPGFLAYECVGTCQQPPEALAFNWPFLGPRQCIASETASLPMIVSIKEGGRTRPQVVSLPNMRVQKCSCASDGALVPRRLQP
Chain of Follistatin-related protein 3 (Homo sapiens) (O95633 whole entry, looked up): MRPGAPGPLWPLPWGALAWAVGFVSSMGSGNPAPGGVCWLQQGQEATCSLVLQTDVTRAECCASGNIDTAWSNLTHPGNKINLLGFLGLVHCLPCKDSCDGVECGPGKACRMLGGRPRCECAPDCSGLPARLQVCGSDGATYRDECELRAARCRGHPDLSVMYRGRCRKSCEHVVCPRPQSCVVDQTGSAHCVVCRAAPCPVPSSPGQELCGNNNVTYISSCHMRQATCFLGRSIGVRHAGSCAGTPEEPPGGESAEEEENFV
Chain of Epidermal growth factor receptor (Homo sapiens) (P00533 whole entry, looked up): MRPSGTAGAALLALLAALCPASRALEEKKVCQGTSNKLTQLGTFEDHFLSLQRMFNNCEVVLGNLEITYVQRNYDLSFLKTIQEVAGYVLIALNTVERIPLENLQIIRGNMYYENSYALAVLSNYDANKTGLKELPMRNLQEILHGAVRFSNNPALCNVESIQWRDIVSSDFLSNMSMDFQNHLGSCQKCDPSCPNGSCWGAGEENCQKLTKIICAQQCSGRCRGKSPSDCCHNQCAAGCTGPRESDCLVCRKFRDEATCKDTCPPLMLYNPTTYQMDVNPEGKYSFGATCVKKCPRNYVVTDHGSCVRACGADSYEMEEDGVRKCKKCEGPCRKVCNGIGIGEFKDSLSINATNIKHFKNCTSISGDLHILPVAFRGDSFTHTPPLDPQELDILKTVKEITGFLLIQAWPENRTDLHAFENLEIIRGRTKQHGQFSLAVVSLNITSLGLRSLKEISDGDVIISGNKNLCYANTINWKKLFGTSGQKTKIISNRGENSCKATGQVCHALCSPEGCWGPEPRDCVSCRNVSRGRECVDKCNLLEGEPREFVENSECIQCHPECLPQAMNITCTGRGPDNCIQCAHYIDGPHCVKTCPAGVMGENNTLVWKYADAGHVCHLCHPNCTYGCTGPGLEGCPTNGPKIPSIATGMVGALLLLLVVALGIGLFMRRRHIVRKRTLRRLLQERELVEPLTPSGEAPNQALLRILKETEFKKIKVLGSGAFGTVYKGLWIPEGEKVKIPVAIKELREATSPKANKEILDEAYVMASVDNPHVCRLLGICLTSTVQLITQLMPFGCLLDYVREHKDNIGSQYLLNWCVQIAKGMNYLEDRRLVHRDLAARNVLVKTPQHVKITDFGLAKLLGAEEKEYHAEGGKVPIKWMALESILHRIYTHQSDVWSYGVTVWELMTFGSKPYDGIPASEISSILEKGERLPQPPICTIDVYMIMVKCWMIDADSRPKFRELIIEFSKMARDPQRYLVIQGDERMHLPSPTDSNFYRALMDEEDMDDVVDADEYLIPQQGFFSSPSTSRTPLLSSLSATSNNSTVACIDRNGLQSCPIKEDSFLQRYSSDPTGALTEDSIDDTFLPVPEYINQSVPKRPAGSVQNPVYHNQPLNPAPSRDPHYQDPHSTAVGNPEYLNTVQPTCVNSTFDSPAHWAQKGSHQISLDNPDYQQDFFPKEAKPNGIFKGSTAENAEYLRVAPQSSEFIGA
Chain of Dickkopf-related protein 1 (Homo sapiens) (O94907 whole entry, looked up): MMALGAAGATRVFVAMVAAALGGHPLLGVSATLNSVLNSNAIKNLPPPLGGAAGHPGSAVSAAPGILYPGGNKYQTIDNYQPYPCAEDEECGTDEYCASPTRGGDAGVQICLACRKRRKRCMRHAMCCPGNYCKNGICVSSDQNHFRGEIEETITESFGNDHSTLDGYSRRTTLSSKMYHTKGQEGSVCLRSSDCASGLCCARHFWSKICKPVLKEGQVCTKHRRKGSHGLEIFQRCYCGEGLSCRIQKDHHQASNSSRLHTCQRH
Chain of Torsin-1A-interacting protein 1 (Homo sapiens) (Q5JTV8 whole entry, looked up): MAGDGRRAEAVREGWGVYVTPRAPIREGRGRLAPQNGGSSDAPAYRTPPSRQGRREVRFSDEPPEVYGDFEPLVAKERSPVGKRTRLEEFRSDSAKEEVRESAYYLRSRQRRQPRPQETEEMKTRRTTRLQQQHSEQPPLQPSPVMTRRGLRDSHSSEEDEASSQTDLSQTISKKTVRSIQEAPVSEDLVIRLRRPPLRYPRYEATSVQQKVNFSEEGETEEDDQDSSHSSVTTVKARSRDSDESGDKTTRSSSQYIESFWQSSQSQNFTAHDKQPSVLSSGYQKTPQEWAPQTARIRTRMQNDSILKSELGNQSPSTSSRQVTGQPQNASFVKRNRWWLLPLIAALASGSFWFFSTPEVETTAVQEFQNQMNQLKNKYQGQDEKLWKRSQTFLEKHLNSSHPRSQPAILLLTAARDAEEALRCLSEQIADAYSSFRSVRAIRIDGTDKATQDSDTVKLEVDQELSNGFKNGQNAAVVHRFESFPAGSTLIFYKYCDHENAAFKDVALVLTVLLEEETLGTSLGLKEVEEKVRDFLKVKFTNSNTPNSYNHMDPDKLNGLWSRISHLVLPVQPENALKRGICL
Chain of Fibroblast growth factor 10 (Homo sapiens) (O15520 whole entry, looked up): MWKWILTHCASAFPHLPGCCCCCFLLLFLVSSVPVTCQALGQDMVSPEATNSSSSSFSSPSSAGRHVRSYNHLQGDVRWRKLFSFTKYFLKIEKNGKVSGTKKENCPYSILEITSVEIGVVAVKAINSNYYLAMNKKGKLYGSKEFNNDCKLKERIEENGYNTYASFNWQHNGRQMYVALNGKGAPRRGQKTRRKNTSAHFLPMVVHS

Row | SMILES | composite z-score [1] | composite z-score [2] | composite z-score [3] | z-score [4] | composite z-score [5] | composite z-score [6] | composite z-score [7] | composite z-score [8] | composite z-score [9] | composite z-score [10] | composite z-score [11] | z-score [12] | composite z-score [13] | composite z-score [14] | composite z-score [15] | composite z-score [16] | composite z-score [17] | composite z-score [18] | composite z-score [19] | composite z-score [20]
1 | [N-]=[N+]=NCc1ccccc1C[C@@]1(C(=O)O)N=C(c2ccc(OCCCO)cc2)O[C@@H]1c1ccccc1CN=[N+]=[N-] | 0.705 | 0.317 | 0.779 | -0.806 (inactive) | 1.15 | 0.577 | -0.227 | 0.814 | 0.31 | 0.69 | 1.39 | -1.84 | 0.219 | 0.973 | -0.0107 | 0.0676 | 0.0121 | -0.56 | 0.74 | 1.27
2 | CC(C)CNC(=O)[C@@H]1c2ccccc2C(=O)N(C(C)C)[C@H]1c1ccc(CO)cc1 | 1.36 | 0.0026 | 0.763 | -1.26 (inactive) | -0.787 | -0.221 | -0.5 | -0.573 | -0.382 | 0.849 | -0.043 | -0.972 | -0.269 | -0.451 | 0.0584 | -0.24 | -0.2 | 0.49 | 1.58 | -0.75
3 | CCOC(=O)C[C@H]1[C@H](OC(=O)c2ccc(-c3ccccc3)cc2)[C@@H](NC(=O)CC(C)C)c2cc(OCCCO)ccc2N1C(=O)Cc1ccc(OC)cc1 | -0.146 | 0.448 | 0.624 | -0.463 (inactive) | 0.22 | 0.0434 | -0.263 | -0.195 | -0.204 | -0.353 | 0.157 | -1.84 | 0.141 | 1.05 | 0.335 | -0.0523 | -0.2 | -0.126 | 0.418 | 0.446
4 | COCCOC(=O)N1C(=O)[C@@]2(c3cc(C#CC4=CCCCC4)ccc31)[C@H](c1ccccc1OCCO)N1[C@H](c3ccccc3)[C@H](c3ccccc3)OC(=O)[C@H]1[C@@H]2C(N)=O | 1.35 | -0.0668 | -0.144 | -3.87 (inactive) | 1.29 | 1.31 | 0.766 | 1.2 | 0.912 | 0.557 | 1.32 | -3.44 | 0.62 | 0.367 | -0.416 | -0.0758 | -0.167 | -0.512 | 0.383 | 0.161
5 | O=C1C2C=CC(C(O)C(c3ccccc3)c3ccccc3)N(Nc3ccccc3)C2C(=O)N1c1ccccc1 (stereo not given) | 1.46 | 0.467 | 0.741 | -0.384 (inactive) | 0.68 | 1.32 | 0.385 | 1.44 | -0.42 | 0.221 | 1.44 | -0.267 | 0.438 | 0.809 | 0.173 | -0.0051 | 0.0068 | 0.162 | 0.429 | 1.1
6 | COCCOC(=O)N1C(=O)[C@@]2(c3cc(C#CCC(C(=O)OC)C(=O)OC)ccc31)[C@H](c1ccc(OCCO)cc1)N1[C@H](c3ccccc3)[C@H](c3ccccc3)OC(=O)[C@H]1[C@@H]2C(=O)N1CCCCCCC1 | 1.27 | 2.5 | 1.21 | -0.915 (inactive) | 0.778 | 1.34 | 1.32 | 1.66 | 1.04 | 1.93 | 1.21 | -0.735 | 1.13 | 2.57 | 1.53 | 0.816 | 2.6 | 3.08 | 3.22 | 2.32
7 | CCOC(=O)C1=C[C@@H](C(C)(C)C)N(S(=O)(=O)c2ccc(C)cc2)[C@H]1c1ccccc1Cl | 0.993 | 1.18 | 1.11 | -0.232 (inactive) | 0.915 | 1.29 | 0.292 | 1.18 | 0.0627 | 0.0829 | 0.694 | -1.8 | 0.633 | 1.95 | 0.84 | 0.1 | -0.177 | 0.527 | 1.13 | 1.73
8 | COc1ccc([Si](C)(C)[C@H]2[C@H](CC(=O)N3Cc4ccccc4C[C@H]3CO)O[C@@]3(C(=O)N(Cc4cccc(N5C(=O)c6cccc7cccc5c67)c4)c4ccccc43)[C@@H]2C)cc1 | 1.63 | -0.37 | -0.151 | -1.87 (inactive) | 1.31 | 0.627 | 0.774 | 1.28 | 0.948 | 1.2 | 1.19 | -4.08 | 0.633 | -0.144 | -0.836 | -0.0316 | -0.0778 | 1.11 | 0.302 | 2.33
9 | CC(=O)NCCCC[C@@H]1NC(=O)[C@@H]2C[C@H](C(=O)NCCCCCC[N+](C)(C)C)[C@H](c3ccc(O)cc3)N2C1=O | 1.42 | -0.134 | -0.208 | -0.0826 (inactive) | 0.518 | 0.224 | 0.0882 | 0.977 | 1.12 | 0.645 | 1.11 | 0.825 | 0.943 | -0.504 | -0.901 | -0.15 | 0.0278 | -0.347 | 0.343 | -0.659
10 | CC(C)C[C@@H]1NC(=O)[C@@H]2C[C@H](C(=O)O)[C@H](c3ccc(O)cc3)N2C1=O | 1.44 | 0.361 | 0.383 | -0.687 (inactive) | 0.914 | 1.31 | 0.801 | 1.25 | 0.976 | -0.0021 | 0.309 | -0.836 | 0.695 | 1.31 | 0.192 | -0.0512 | 0.0611 | 0.116 | 1.22 | 1.64
11 | C=CCC(OC(C)=O)[C@@H]1[C@@H](N(Cc2cccc3ccccc23)C(=O)c2cccc3ccccc23)c2cc(OCCCO)ccc2N1C(=O)Cc1ccc2ccccc2c1 (stereo not given in full) | -0.181 | -0.177 | 0.551 | 0.341 (inactive) | -0.0715 | -0.0273 | -0.117 | 0.246 | -0.394 | 1.48 | 0.281 | 0.108 | -0.277 | -0.603 | -0.177 | -0.0685 | -0.138 | 0.255 | 0.0057 | -0.424
